In article PMC7862700, “An all-to-all approach to the identification of sequence-specific readers for epigenetic DNA modifications on cytosine”:

Assays:
Test in all cases: DAPPL (digital affinity profiling via proximity ligation, sequencing); 10 mM Tris-HCl pH 7.5, 50 mM NaCl, 1 mM DTT, 4% glycerol, room temperature, 30 min; GST-TFs on glutathione beads, 16-mer random dsDNA library, 0.1% formaldehyde crosslink after washing; high values mean tight binding
Details in all cases: protein: recombinant; tags: N-terminal GST; dsDNA, one strand shown
FLI1 = target: T1, FLI1 (Homo sapiens, UniProt Q01543 1-452)
T1 sequence: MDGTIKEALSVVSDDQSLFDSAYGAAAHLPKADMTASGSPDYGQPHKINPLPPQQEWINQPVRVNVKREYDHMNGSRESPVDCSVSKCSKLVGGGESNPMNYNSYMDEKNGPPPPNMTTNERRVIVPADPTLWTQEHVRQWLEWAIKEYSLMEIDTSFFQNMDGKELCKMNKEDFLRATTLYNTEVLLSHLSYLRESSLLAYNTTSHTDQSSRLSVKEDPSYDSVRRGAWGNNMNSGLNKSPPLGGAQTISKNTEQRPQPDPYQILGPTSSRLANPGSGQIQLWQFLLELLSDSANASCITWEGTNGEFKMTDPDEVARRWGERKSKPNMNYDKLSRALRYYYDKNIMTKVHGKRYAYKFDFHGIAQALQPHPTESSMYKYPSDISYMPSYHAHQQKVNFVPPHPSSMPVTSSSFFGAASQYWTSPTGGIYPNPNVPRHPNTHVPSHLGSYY
In short: (§1)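 GST fusions of human transcription factors were expressed in yeast and captured with glutathione beads. Once given DNA barcodes and pooled alongside a tag-only sample, they were incubated for 30 min at room temperature with 200 nmole of a random double-stranded 16-mer DNA library in Tris/NaCl/DTT/glycerol buffer, then washed, crosslinked (0.1% formaldehyde), proximity-ligated, PCR-amplified and sequenced on an Illumina NextSeq500. The binding signal of each hexamer is its read frequency for a factor divided by its frequency for the tag-only sample.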

ELK1 = target: T2, ELK1 (Homo sapiens, UniProt P19419 1-428)
T2 sequence: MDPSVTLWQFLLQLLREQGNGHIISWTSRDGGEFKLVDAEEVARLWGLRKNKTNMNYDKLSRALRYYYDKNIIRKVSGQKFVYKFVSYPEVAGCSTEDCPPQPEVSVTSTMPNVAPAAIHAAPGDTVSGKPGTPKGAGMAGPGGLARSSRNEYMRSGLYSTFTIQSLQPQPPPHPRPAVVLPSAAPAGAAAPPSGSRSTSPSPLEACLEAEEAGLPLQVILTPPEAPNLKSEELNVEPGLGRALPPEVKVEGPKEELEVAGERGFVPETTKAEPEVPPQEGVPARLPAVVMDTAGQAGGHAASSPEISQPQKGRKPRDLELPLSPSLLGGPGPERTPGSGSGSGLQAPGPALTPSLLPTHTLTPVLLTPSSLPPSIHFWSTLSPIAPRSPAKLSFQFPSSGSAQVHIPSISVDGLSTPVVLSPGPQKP
In short: as §1

GABPA = target: T3, GABPA (Homo sapiens, UniProt Q06546 1-454)
T3 sequence: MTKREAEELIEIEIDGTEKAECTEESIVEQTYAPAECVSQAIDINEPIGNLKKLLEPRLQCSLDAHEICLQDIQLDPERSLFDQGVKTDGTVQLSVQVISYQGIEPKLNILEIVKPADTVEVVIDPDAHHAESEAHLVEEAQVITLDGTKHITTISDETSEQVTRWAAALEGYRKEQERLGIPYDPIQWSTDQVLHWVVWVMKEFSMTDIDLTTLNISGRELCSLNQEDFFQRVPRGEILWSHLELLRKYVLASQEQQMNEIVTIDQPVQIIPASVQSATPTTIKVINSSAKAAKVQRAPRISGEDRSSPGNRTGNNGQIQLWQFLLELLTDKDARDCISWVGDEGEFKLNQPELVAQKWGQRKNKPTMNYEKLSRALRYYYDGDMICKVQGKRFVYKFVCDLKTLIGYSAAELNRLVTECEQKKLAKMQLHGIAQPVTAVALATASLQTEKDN
In short: as §1

ERG = target: T4, ERG (Homo sapiens, UniProt P11308 1-479)
T4 sequence: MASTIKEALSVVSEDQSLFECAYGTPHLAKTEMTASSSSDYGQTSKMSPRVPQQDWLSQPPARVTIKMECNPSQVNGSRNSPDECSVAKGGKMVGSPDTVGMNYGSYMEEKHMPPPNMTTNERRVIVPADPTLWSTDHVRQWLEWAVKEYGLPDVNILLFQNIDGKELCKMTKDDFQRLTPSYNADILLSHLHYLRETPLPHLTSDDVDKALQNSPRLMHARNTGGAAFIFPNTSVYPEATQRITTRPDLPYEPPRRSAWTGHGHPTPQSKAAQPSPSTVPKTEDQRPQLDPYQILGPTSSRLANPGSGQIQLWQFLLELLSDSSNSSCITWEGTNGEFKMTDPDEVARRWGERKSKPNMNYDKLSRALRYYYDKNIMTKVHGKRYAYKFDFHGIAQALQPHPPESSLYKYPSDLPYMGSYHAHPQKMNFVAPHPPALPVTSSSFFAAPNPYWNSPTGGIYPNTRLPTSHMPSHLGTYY
In short: as §1

ELF1 = ELF1 (Homo sapiens, UniProt P32519 1-619)
In short: as §1

EHF = target: T5, EHF (Homo sapiens, UniProt Q9NZC4 1-300)
T5 sequence: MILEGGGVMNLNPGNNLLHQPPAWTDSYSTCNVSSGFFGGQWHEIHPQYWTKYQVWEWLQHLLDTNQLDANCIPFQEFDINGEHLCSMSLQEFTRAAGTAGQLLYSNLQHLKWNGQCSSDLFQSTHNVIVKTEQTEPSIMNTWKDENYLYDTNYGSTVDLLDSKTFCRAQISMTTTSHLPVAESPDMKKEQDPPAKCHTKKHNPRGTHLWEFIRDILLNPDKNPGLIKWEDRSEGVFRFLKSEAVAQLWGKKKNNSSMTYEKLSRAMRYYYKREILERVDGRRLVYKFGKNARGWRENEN
In short: as §1

SPI1 = SPI1 (Homo sapiens, UniProt P17947 1-270)
In short: as §1

SPIB = SPIB (Homo sapiens, UniProt Q01892 1-262)
In short: as §1

ELK3 = target: T6, ELK3 (Homo sapiens, UniProt P41970 1-407)
T6 sequence: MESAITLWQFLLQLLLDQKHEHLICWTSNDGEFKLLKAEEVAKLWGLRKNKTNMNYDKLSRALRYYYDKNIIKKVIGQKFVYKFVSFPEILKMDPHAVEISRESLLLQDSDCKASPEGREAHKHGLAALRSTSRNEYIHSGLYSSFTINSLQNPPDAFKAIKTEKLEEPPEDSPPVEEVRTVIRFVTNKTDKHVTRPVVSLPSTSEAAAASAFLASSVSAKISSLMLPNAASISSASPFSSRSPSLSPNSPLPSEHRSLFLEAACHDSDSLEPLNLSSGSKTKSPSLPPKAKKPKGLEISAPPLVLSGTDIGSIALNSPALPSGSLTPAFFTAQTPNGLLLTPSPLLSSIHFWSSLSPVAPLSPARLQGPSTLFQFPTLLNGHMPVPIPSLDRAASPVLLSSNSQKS
In short: as §1

Sequence of ELF1 (P32519 whole entry): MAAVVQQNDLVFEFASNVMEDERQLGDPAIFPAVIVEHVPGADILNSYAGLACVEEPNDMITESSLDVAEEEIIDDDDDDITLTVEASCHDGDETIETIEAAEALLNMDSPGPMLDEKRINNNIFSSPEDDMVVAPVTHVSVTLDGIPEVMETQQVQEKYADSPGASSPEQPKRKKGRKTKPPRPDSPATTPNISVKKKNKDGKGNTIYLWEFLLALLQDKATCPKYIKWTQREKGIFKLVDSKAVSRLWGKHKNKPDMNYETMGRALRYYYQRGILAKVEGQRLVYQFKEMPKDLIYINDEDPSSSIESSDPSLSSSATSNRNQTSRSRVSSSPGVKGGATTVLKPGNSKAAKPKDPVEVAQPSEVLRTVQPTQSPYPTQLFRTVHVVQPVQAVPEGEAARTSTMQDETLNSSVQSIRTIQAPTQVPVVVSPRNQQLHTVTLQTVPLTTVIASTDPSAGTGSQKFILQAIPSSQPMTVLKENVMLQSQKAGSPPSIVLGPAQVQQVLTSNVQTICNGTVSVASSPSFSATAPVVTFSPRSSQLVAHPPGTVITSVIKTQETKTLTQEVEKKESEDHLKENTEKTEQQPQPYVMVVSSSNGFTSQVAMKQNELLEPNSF
Sequence of SPIB (Q01892 whole entry): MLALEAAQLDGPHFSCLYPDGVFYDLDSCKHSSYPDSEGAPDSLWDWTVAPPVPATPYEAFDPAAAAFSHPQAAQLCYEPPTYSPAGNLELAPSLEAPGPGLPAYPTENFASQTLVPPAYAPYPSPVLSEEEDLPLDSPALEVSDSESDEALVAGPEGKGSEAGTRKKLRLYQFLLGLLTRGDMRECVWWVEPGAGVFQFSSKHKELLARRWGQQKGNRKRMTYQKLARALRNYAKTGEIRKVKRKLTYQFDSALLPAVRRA

Q: What does the source list for CTCCAC?
A: binding signal (FLI1): 1.56 fold enrichment (6-mer frequency, TF over GST control); binding signal (ELK1): 1.41 fold enrichment (6-mer frequency, TF over GST control); binding signal (GABPA): 1.46 fold enrichment (6-mer frequency, TF over GST control); binding signal (ERG): 1.37 fold enrichment (6-mer frequency, TF over GST control); binding signal (ELF1): 1.38 fold enrichment (6-mer frequency, TF over GST control); binding signal (EHF): 1.32 fold enrichment (6-mer frequency, TF over GST control); binding signal (SPI1): 1.55 fold enrichment (6-mer frequency, TF over GST control); binding signal (SPIB): 1.32 fold enrichment (6-mer frequency, TF over GST control); binding signal (ELK3): 1.54 fold enrichment (6-mer frequency, TF over GST control)
